Most compounds without a hit are left out; they make up all but 2.9% or so of the library.
KLK7 zymogen act = proKLK7 zymogen activators, primary screen, biochemical, fluorescence intensity; AID 652039, 2013; Kallikrein-7 (Homo sapiens), P49862; activation, % at 7 µM; actives 0.9% (n = 370,000); purified proKLK7, EDANS-DABCYL substrate fluorescence; 100% is mature enzyme control, 0% vehicle;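 active means activation above the mean of all tested compounds plus 3 SD, computed per campaign excluding outliers beyond control limits, cut at about 13% in these data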
ADAM17 inh = ADAM17 inhibitors, primary screen, biochemical, QFRET; AID 720648, 2013; actives 0.83% (n = 370,000); recombinant ADAM17, EDANS/DABCYL FRET peptide cleavage; inhibition, % at 6.95 µM;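 active means inhibition above the mean of compounds lying between control limits plus 3 SD, set per campaign, cut at about 8.5% in these data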;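 further: 0% = DMSO-only wells as the low control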
PLC-gamma1 inh = PLC-gamma1 enzyme inhibitors, primary screen, biochemical, fluorescence, purified enzyme; inhibition, % at 12.2 µM; actives 0.84% (n = 370,000); 1-phosphatidylinositol 4,5-bisphosphate phosphodiesterase gamma-1 (Homo sapiens), P19174; fluorogenic substrate; in the data active means inhibition above about 9.5%
PLCb3 inh = human PLC-beta3 inhibitors, primary screen, biochemical, fluorescence; Purified PLC-beta3, fluorogenic substrate; inhibition, % at 12.2 µM; actives 0.18% (n = 370,000); AID 720704, 2013; in the data active means inhibition above about 11%;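 further: 0% = median of compound wells on plate and 100% = full blocker control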
ADAM10 inh = human ADAM10 inhibitors, primary screen, biochemical, QFRET, HTS. recombinant ADAM10, EDANS/DABCYL FRET peptide cleavage, 3 h. Disintegrin and metalloproteinase domain-containing protein 10 (Homo sapiens), O14672. inhibition, % at 7 µM. actives 0.62% (n = 370,000);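 active means inhibition above a per-campaign cutoff equal to the mean of compounds falling between control-based bounds plus 3 SD, cut at about 20% in these data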;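 further: 0% = DMSO wells while the 100% control is not disclosed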
Target sequence (O14672 214-748 limits assumed): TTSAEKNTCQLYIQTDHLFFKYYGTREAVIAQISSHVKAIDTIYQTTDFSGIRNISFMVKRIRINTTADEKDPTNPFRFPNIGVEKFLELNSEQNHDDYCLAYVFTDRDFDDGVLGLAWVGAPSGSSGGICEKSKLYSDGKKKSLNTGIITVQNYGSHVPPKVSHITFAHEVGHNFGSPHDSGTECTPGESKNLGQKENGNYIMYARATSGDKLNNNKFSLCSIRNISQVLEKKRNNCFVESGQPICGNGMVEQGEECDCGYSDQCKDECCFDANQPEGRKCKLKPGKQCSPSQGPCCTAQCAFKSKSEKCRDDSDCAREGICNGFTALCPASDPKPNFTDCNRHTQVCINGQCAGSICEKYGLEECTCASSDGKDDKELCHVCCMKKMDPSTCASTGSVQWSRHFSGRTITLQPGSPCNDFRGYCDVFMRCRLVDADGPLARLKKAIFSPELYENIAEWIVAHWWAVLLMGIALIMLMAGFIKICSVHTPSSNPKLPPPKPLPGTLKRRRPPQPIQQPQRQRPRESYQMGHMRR
ADAM10 ctr = ADAM10 inhibitors, counter-screen for ADAM17 exosite inhibitor project, biochemical, FRET, human ADAM10; shares compounds with ADAM17 inh; actives 47% (n = 2,900); inhibition, % at 6.95 µM; recombinant ADAM10, EDANS/DABCYL FRET peptide cleavage, 3 h;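 active means mean inhibition over the triplicate runs exceeds the activity threshold set in the earlier primary screen, cut at about 20% in these data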;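 further: 0% = DMSO wells and 100% = marimastat wells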
ADAM17 confirm = ADAM17 inhibitors, hit retest, confirmation, biochemical, QFRET peptide cleavage; actives 65% (n = 2,900); shares compounds with ADAM17 inh; recombinant ADAM17, EDANS/DABCYL QFRET peptide cleavage; inhibition, % at 6.95 µM;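 active means mean inhibition across replicates above the hit cutoff set in the primary screen, cut at about 8.5% in these data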;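 further: 0% = DMSO wells and 100% = marimastat wells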
Active calls of the source: *; i = inactive; x = no result given.

SMILES	KLK7 zymogen act	ADAM17 inh	PLC-gamma1 inh	PLCb3 inh	ADAM10 inh	ADAM10 ctr	ADAM17 confirm
CCOC(=O)c1c(C)[nH]c(N=Nc2cccc(C)c2)c1C	0	9.7*	6	6	14	24*	14*
COC(=O)[C@]12C[C@H](CC(=O)NCCC(C)C)C(=O)N(Cc3ccco3)C1=C[C@H](C(C)(C)C)O[C@@H]2C	0	1	-4	1	1	x	x
CCCn1c(CCNc2nc(-c3cccc(Br)c3)cs2)nc2ccccc21	0	11*	7	4	11	17	11*
COc1ccc(C)cc1NC(=O)CN(C)S(=O)(=O)c1ccc2c(c1)CCCN2C(C)=O	0	9.0*	4	-4	7	7	7
Cc1c(Cl)cccc1NC(=S)/C(=C(\[O-])c1ccc(Cl)s1)[n+]1ccccc1	0	9.6*	-7	-2	9	4	2
Fc1ccc(Cn2c(SCc3ccc(F)c(C(F)(F)F)c3)nnc2C(F)(F)F)cc1	0	8.8*	-3	-4	16	37*	17*
COc1ccc(C(=O)C2(C(=O)NCc3ccccc3)CC(c3ccccc3C(F)(F)F)=NO2)cc1 (stereo not drawn)	1	9.1*	-3	0	12	22*	15*
CCC(C)NS(=O)(=O)c1ccc(S(=O)(=O)N(CCc2ccc(OC)c(OC)c2)Cc2cccs2)cc1 (stereo not drawn)	1	8.9*	1	-2	17	38*	16*
Cc1ccc(NC(=O)[C@H]2CC(=O)O[C@@H]2c2ccccc2)c(C)c1	1	-4	2	-2	-5	x	x
CCCNc1ncnc2onc(C)c12	0	9.8*	5	6	5	11	9
O=C(CSc1nnc(COc2ccccc2)n1Cc1ccco1)Nc1ccc2c(c1)OCO2	0	4	2	4	3	x	x
O=C(COn1nnc2ccc(S(=O)(=O)N3CCOCC3)cc21)NCCc1ccccc1	0	13*	7	-1	8	-2	1
N#CC(=Cc1ccncc1)c1ccccc1	0	-2	0	2	-4	x	x
O=C(Nc1ccc(N2CCCC2)cc1)c1cccc(F)c1	0	18*	1	-3	8	-3	4
COc1ccc(-c2cc(-c3n[nH]c(=S)n3-c3cccc4ccccc34)[nH]n2)cc1	0	8.7*	0	3	19	18	8
CS(=O)(=O)N(CC(=O)O)c1ccc(C23CC4CC(CC(C4)C2)C3)cc1	0	2	5	-2	6	x	x
CC1(C(=O)Nc2ccc(F)cc2F)CCN1C(=O)Cc1ccc(Cl)cc1Cl (stereo not drawn)	1	4	5	3	-2	x	x
O=C(Nc1ccccc1[N+](=O)[O-])NC1CCCCN(Cc2ccc(Cl)cc2)C1=O (stereo not drawn)	0	-2	1	-4	-2	x	x
O=C(COc1ccccc1Cl)Nc1cnn(Cc2ccccc2)c1	0	9.4*	5	4	15	10	6
CCC(=O)N1CCc2cc(S(=O)(=O)CCC(=O)NCc3ccc(C)cc3)ccc21	0	1	3	-3	-4	x	x
COc1ccc(C2CC(c3ccccc3)=NN2C(=O)CN2N=NC3C(=O)N(c4cccc(F)c4)C(=O)C32)cc1 (stereo not drawn)	-2	14*	-6	-8	13	9	4
CN(C(=O)c1ccc(NC(=O)Cc2ccc(NC(=O)C3CCCN(C(=O)C4CCC4)C3)cc2)cc1)C1CC1 (stereo not drawn)	1	-1	1	4	4	x	x
Cc1nc(SCc2nc3ccc(Cl)cc3[nH]2)c2oc3ccccc3c2n1	-4	9.8*	-16	-35	5	-11	2
CC[C@]12c3[nH]c4ccccc4c3CCN1C(=O)C(CC(=O)NCCN1CCOCC1)C[C@@H]2C(=O)N1CCN(C(=O)c2ccco2)CC1 (stereo partly drawn)	1	-3	-4	3	-3	x	x
CCc1ccc(-c2cc(C(=O)NCc3ccccn3)c3ccccc3n2)cc1	-1	-177	-69	-87	i	x	x
SMILES	KLK7 zymogen act	ADAM17 inh	PLC-gamma1 inh	PLCb3 inh	ADAM10 inh	ADAM10 ctr	ADAM17 confirm
COc1ccc(N(C)S(=O)(=O)c2cccc(C(=O)Nc3ccc4c(c3)OCCO4)c2)cc1	1	11*	8	-5	14	24*	13*
CN1CCN(S(=O)(=O)c2ccc3c(c2)NC(=O)CS3)CC1	1	-2	1	-8	0	x	x
CC(C)C[C@@H]1COc2cccc(N3CCC[C@@H]3CO)c2S(=O)(=O)N1	0	-4	1	-1	-19	x	x
COc1ccc2c(C(F)(F)F)cc(=O)oc2c1C	-1	9.8*	1	6	13	17	8
CCCCCCCCN1C(=O)[C@@H](CC(=O)NCc2cccs2)C[C@@]2(C(=O)OC)C1=C[C@H](C(C)(C)C)O[C@@H]2C	0	-2	-2	0	6	x	x
O=C(COc1ccccc1)N=C1SC2CS(=O)(=O)CC2N1c1ccccc1F (stereo not drawn)	-1	-2	-1	-6	-6	x	x
Fc1cccc(F)c1Cn1ccc2ccc(-c3ccc4ccn(Cc5c(F)cccc5F)c4c3)cc21	-1	-2	-5	-2	1	x	x
c1ccc(Nc2ccccc2Nc2ccccn2)nc1	0	-5	-23	-29	-12	x	x
COc1cc(NC(=O)COC(=O)Cc2ccc(-c3ccccc3)cc2)cc(OC)c1	0	11*	2	-2	17	23*	12*
CCCC(C)C(=O)NC1CCCCN(C)C1=O (stereo not drawn)	0	-1	0	3	-1	x	x
Cc1ccc(S(=O)(=O)CNC(=S)c2ccc3ccccc3c2)cc1	0	9.5*	-3	1	15	65*	37*

Compound activity deposited in PubChem BioAssay by The Scripps Research Institute Molecular Screening Center.
